Consider 35 molecules from PubChem BioAssay.

Molecules are shown by their SMILES.

This assay deals with Human papillomavirus type 1a protein E7 (residues 44-93). Kind of assay: small molecules binding HPV E7 44-93 – biochemical, small-molecule microarray, residues 44-93, 635 nm fluorescence, primary screen (AID 1108).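 Note: E7 fragment applied at 1 µg/mL in TBST for 1 h at 4 C; score combines spot fluorescence with its signal to noise ratio.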 Conditions: fluorescence 635 nm, higher = more signal.
`COC(=O)[C@@]1(Cc2ccccc2)[C@H]2c3cc(C(=O)N4CCCC4)[nH]c3C[C@H]2CN1C(=O)c1ccccc1` had a composite z-score of -1.89.
Molecule `O=C(O)[C@H](Cc1ccccc1)n1cc(-c2ccccn2)nn1` registered a composite z-score of 0.55.
The molecule `O=C1O[C@@H](c2ccccc2)[C@@H](c2ccccc2)N2[C@@H](c3ccccc3OCCO)[C@]3(C(=O)Nc4ccc(C#CCCO)cc43)[C@@H](C(=O)N3CCN(c4ncccn4)CC3)[C@H]12` returned a composite z-score of 1.39.
For the molecule `COc1ccc([Si](C)(C)[C@@H]2[C@@H](CCO)O[C@]3(C(=O)N(Cc4cccc(N5C(=O)c6ccccc6Oc6ccccc65)c4)c4ccccc43)[C@H]2C)cc1`, the composite z-score amounted to 0.405.
Regarding `CN(C)CCCN1C(=O)[C@@]2(c3ccc([N+](=O)[O-])cc3)CC(=O)N(CC34CC5CC(CC(C5)C3)C4)[C@@H]2c2ccc(CO)cc21`, the composite z-score was 0.869.
In turn, `C[C@]12C(=O)N(CCCCCCO)[C@@H]3C(=O)N(c4ccc(Cl)cc4)CC=CC31O[C@@H]1/C=C\CCCOC(=O)C12` (stereo not given in full) showed a composite z-score of -0.358.
`CC1CC/C=C\[C@H]2OC34C=CCN(c5ccc6ccccc6c5)C(=O)[C@H]3N(C(CO)C(C)C)C(=O)[C@@H]4C2C(=O)O1` (stereo not given in full) showed a composite z-score of -0.546.
As to `O=C1O[C@@H](c2ccccc2)[C@@H](c2ccccc2)N2[C@@H](c3ccc(O)cc3)[C@]3(C(=O)Nc4ccc(C#CC5=CCCCC5)cc43)[C@@H](C(=O)N3CCN(c4ncccn4)CC3)[C@H]12`, the composite z-score was found to be 1.17.
`C[C@H]1ON(c2ccc(C(=O)OC(C)(C)C)cc2)[C@@H](c2ccc(O)cc2)[C@@H]1C(=O)N1C(=O)OC[C@@H]1c1ccccc1`: the composite z-score was 0.644.
On to `CCOC(=O)C[C@H]1[C@H](OC(=O)Cc2ccc3c(c2)OCO3)[C@@H](NC(=O)C2CCCCC2)c2cc(OCCCO)ccc2N1C(=O)c1ccc2ccccc2n1`, for which the composite z-score came to 1.33.
The molecule `CN1C(=O)C2C=CC(C(O)c3c(F)cccc3Cl)N(Nc3ccccc3)C2C1=O` (stereo not given) gave a composite z-score of 1.19.
Consider `COCCCNC(=O)[C@]1(Cc2ccccc2CN=[N+]=[N-])N=C(c2ccc(OCCCO)cc2)O[C@@H]1c1ccccc1`, for which the composite z-score was 1.4.
`[N-]=[N+]=NCc1ccccc1C[C@@]1(C(N)=O)N=C(c2ccc(OCCCO)cc2)O[C@@H]1c1ccccc1CN=[N+]=[N-]` came in with a composite z-score of 1.43.
`COC(=O)[C@@]1(Cc2ccc(OC)cc2)[C@H]2c3cc(C(=O)N4CCCC4)n(CCc4cc5ccccc5[nH]4)c3C[C@H]2CN1C(=O)c1ccccc1` displayed a composite z-score of 1.41.
Consider `COCCOC(=O)N1C(=O)[C@@]2(c3cc(C#Cc4ccc(OC)cc4)ccc31)[C@H](C(=O)NC[C@H](O)c1ccccc1)[C@H]1C(=O)O[C@H](c3ccccc3)[C@H](c3ccccc3)N1[C@@H]2c1ccc(O)cc1`, for which the composite z-score came to 0.872.
For `C=CC[C@@]12N=C(c3ccc(OCCCO)cc3)O[C@@H]1c1ccccc1N(CCS(=O)(=O)c1ccccc1)C2=O`, the composite z-score is 1.38.
The same measure for `C=CCN1C(=O)[C@]2(CC=C)N=C(c3ccc(OCCCO)cc3)O[C@@H]2c2ccccc21`: 1.37.
The molecule `Cc1ccc(S[C@]2(C(=O)NCC(C)C)CC(=O)N(Cc3ccccc3Cl)[C@@H]2c2ccc(CO)cc2I)cc1` had a composite z-score of 0.409.
Consider `COc1ccccc1CN1C(=O)c2ccccc2[C@](Cc2ccccc2I)(C(=O)NC(C)C)[C@@H]1c1ccc(CO)cc1`, for which the composite z-score stood at 1.46.
The molecule `CCOc1cc(C(O)C2C=CC3C(=O)N(C4CCCCC4)C(=O)C3N2Nc2ccc(OC)cc2)ccc1O` (stereo not given) displayed a composite z-score of 1.41.
For the molecule `COCCOC(=O)N1C(=O)[C@@]2(c3cc(C#Cc4ccc(OC)cc4)ccc31)[C@H](C(=O)N1CCCCCCC1)[C@H]1C(=O)O[C@H](c3ccccc3)[C@H](c3ccccc3)N1[C@@H]2c1ccc(O)cc1`, the composite z-score amounted to 1.36.
`C=C(C(=O)CC[C@H](OC(=O)c1cccnc1)c1ccc(CO)o1)C(C)C` showed a composite z-score of 0.362.
`COC(=O)[C@H](Cc1ccccc1)N1CC(/C=C/C2CC2)=C[C@@H]1[C@@H](O)Cc1ccccc1` gave a composite z-score of 1.31.
`COC(=O)[C@@]1(Cc2ccc(OC)cc2)[C@H]2c3cc(C(=O)N(C)C)n(Cc4nc5ccccc5[nH]4)c3C[C@H]2CN1C(=O)c1ccccc1` returned a composite z-score of 1.48.
Molecule `CN(C)C(=O)[C@]1(CCC(=O)OC(C)(C)C)N=C(c2ccc(OCCCO)cc2)O[C@@H]1c1ccccc1` returned a composite z-score of 1.17.
Molecule `COCCOC(=O)N1C(=O)[C@@]2(c3cc(C#CC4(O)CCCCCC4)ccc31)[C@H](C(N)=O)[C@H]1C(=O)O[C@H](c3ccccc3)[C@H](c3ccccc3)N1[C@@H]2c1ccccc1OCCO` registered a composite z-score of 1.38.
As for `Cc1ccc(S[C@]2(C(=O)NCC(F)(F)F)CC(=O)N(Cc3ccccc3)[C@@H]2c2ccc(CO)cc2)cc1`, the composite z-score is -0.341.
With `COCCCNC(=O)[C@@]1(Sc2ccc(C)cc2)CC(=O)N(C2Cc3ccccc3C2)[C@@H]1c1ccc(CO)cc1I`, the composite z-score is -0.499.
`C=CC[C@]1(C(=O)N(C)C)N=C(c2ccc(OCCCO)cc2)O[C@H]1c1ccccc1N=[N+]=[N-]` displayed a composite z-score of 1.4.
The molecule `CCOC(=O)C1=CC[C@@H](c2ccccc2C(F)(F)F)N(S(=O)(=O)c2ccc(C)cc2)C1` registered a composite z-score of 0.648.
In turn, `CC(C)C(O)C1C=CC2C(=O)N(C)C(=O)C2N1N(c1ccccc1)c1ccccc1` (stereo not given) had a composite z-score of -0.192.
`CCOC(=O)C1=CC[C@@H](c2ccc([N+](=O)[O-])cc2)N(S(=O)(=O)c2ccc(C)cc2)[C@H]1c1ccccc1` had a composite z-score of 1.4.
The same measure for `[N-]=[N+]=NCc1ccccc1C[C@@]1(C(=O)N2CCCCC2)N=C(c2ccc(OCCCO)cc2)O[C@@H]1c1ccccc1N=[N+]=[N-]`: 1.37; for `C=C(/C(=C/C[C@@H](OC(=O)c1ccncc1)c1ccccc1OCCO)c1cc(C(=O)OC)ccc1OC)C(C)C`: 1.36; for `COCCOC(=O)N1C(=O)[C@@]2(c3cc(C#CC4(O)CCCCCC4)ccc31)[C@H](C(N)=O)[C@H]1C(=O)O[C@H](c3ccccc3)[C@H](c3ccccc3)N1[C@@H]2c1ccc(O)cc1`: 1.4.
